DAX1 inh-1 – DAX1 (NR0B1) inhibitors on StAR promoter, primary screen, cell-based, luminescence, SF-1 (NR5A1), full-length DAX-1. AID 652010, 2013. 370,000 tested, 1.1% active. inhibition, % at 6.8 µM. HEK293T StAR-luciferase reporter, SF-1/DAX-1 repression relief;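 active means inhibition above the mean over all tested compounds plus 3 SD, cut at about 3.6% in these data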;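 further: higher inhibition means more luminescence from relief of DAX-1 repression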
hcDAF12 agonist – H. contortus DAF-12 nuclear receptor activators, primary screen, cell-based, luminescence, HEK293, lit1-tk-luc reporter; HEK293 hcDAF-12 lit1-tk-luc reporter; 0% DMSO, 100% Δ7-dafachronic acid; activation, % at 6.8 µM; 370,000 tested, 1.4% active;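 active means activation above the mean of all tested compounds plus 3 SD, cut at about 5.5% in these data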
SMARCA2 act – SMARCA2 (BRM) function activators, primary screen, cell-based, luminescence, high throughput; MG213 cells, MMTV-luciferase reporter, dexamethasone, overnight; activation, % at 9.1 µM; 370,000 tested, 1% active; AID 652017, 2013; in the data active means activation above about 7.8%
hgDAF12 agonist – H. glycines DAF-12 receptor agonists, primary screen, cell-based, luminescence, HEK293, GAL4 fusion, UAS-luciferase; HEK293 GAL4-hgDAF12 UAS-luciferase reporter, agonist luminescence; normalized to butyrate control; activation, % at 6.8 µM; 370,000 tested, 1.8% active;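 active means activation above a cutoff set at the mean of all screened compounds plus 3 SD, cut at about 10% in these data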
ssDAF12 agonist – S. stercoralis DAF-12 nuclear receptor activators, primary screen, cell-based, luminescence, HEK293, GRIP1 co-expression, lit1-tk-luc. Nuclear hormone receptor DAF-12 (Strongyloides stercoralis). HEK293 ssDAF-12/GRIP1 lit1-tk-luc reporter; % of 3 µM dafachronic acid response. activation, % at 6.8 µM. 370,000 tested, 1% active;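 active means activation above the mean over all tested compounds plus 3 SD, cut at about 0.9% in these data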
DAX1 inh-2 – DAX1 (NR0B1) inhibitors, primary screen, cell-based, HEK293, Gal4-DAX1, luciferase luminescence; 340,000 tested, 0.99% active; inhibition, % at 6.75 µM; HEK293 Gal4-DAX1 luciferase reporter; Nuclear receptor subfamily 0 group B member 1 (Homo sapiens), P51843;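 active means inhibition above the mean over all tested compounds plus 3 SD, cut at about 4.2% in these data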;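 further: inhibition shows as a rise in luminescence from relieved DAX1 repression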
Target sequence (P51843 207-470 limits assumed): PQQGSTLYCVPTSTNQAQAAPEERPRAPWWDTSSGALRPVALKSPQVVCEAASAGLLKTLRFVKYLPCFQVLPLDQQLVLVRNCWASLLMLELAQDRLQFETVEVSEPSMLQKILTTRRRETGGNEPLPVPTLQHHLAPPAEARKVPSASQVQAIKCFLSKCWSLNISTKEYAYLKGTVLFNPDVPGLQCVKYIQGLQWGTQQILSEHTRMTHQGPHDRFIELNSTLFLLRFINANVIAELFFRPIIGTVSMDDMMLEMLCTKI
Numbers stand for hits; n = inactive; x = no result shown. Sampled rows, rich in hits. Any-hit rate of the full collection: about 4.8%.

SMILES	DAX1 inh-1	hcDAF12 agonist	SMARCA2 act	hgDAF12 agonist	ssDAF12 agonist	DAX1 inh-2
Cc1ccc(OCCCN2CCOCC2)c([N+](=O)[O-])c1	n	n	n	13	n	n
COc1ccccc1CN1CN(S(=O)(=O)c2ccccc2)c2nc3ccccc3nc21	n	6.1	n	n	n	n
O=C1CC(C(=O)Nc2ccccc2)S/C(=N\NC(=O)c2ccccc2Cl)N1 (stereo not drawn)	n	n	n	n	n	4.3
COc1ccc(-c2cc(-c3c(O)c(OC)c4occc4c3OC)[nH]n2)cc1	n	n	n	n	n	n
O=C(CCc1nnc2n(Cc3ccccc3)c(=O)c3ccccc3n12)NCCCN1CCCCC1	n	n	n	n	n	n
O=C(CC1CC2CCC1C2)Nc1nc(-c2ccccn2)cs1 (stereo not drawn)	n	6.3	n	n	n	n
O=C(Cc1ccc(Br)cc1)Nc1ccc(Cl)cc1	n	n	n	n	n	n
COC(=O)[C@]1(CNC(=O)Nc2ccc(C)c(Cl)c2)CC(=O)N(C)[C@@H]1c1ccccc1	n	n	n	n	n	x
O=C(NC1CC1)c1cccc2c1C(=O)c1ccc(N3CCC(N4CCCCC4)CC3)cc1S2(=O)=O	n	n	n	n	n	n
CCCC(=O)Oc1ccc(-c2nccc(C(OC)OC)n2)cc1	n	n	n	n	n	4.3
O=C(CCCC(=O)c1ccc(O)cc1)c1ccc(O)cc1	n	n	n	10.5	n	n
CC(C)(C)CNC(=O)C1(C)CCN1C(=O)Cc1ccc(-c2ccccc2)cc1 (stereo not drawn)	n	n	n	n	n	x
CC1CN(C(=O)CCNC(=O)c2ccc(Br)cc2)CC(C)O1 (stereo not drawn)	n	n	n	n	n	n
Cc1cccc(NC(=O)Nc2ccc(C)c(C)c2)n1	n	6.2	n	n	n	n
COC(=O)[C@]12C=CCN1[C@H](c1ccccc1)c1c(c3ccccc3n1S(=O)(=O)c1ccc(C)cc1)C2	n	n	n	n	n	x
CCN(CC)CCCn1c2c(c(SCC(=O)Nc3cccc4ccccc34)nc1=O)CCC2	3.8	n	n	n	n	n
Cc1c(NC(=O)c2ccc(NS(=O)(=O)c3ccc(F)c(F)c3)cc2)c(=O)n(-c2ccccc2)n1C	3.7	n	n	n	n	n
CCCCn1c(N)c(N(CC)C(=O)COc2ccc(C#N)cc2)c(=O)[nH]c1=O	n	n	n	n	1.3	n
CCCCCCn1cc(CN2CC(N3CCN(CCN(C)C)CC3)CS2(=O)=O)nn1 (stereo not drawn)	3.9	n	n	n	n	x
CN(C)CCCN(C(=O)c1cc(-c2cccs2)nc2ccccc12)c1nc2c(F)cccc2s1	4.1	n	n	n	n	n
c1ccc(-c2cn3nc(-c4ccccc4)sc3n2)cc1	x	x	x	x	x	5.6
Cc1ccc(S(=O)(=O)Nc2cccc(C(=O)NCc3ccccn3)c2)cc1F	n	n	n	n	n	n
Cc1ccc(N2C(=O)CC(Cn3nc(C)cc3C)C2=O)cc1 (stereo not drawn)	n	n	n	n	n	n
OC1CCN(Cc2ccc(OCc3ccccc3)cc2)CC1	n	6.3	n	11	n	n
CCOCC(=O)Nc1ccc([N+](=O)[O-])cc1Cl	n	n	n	n	n	x
CCC/C=C/c1ccc(CN2C(C(C)C)C(=O)N(Cc3cn(CC4CCCCC4)nn3)CCS2(=O)=O)cc1 (stereo not drawn)	n	n	n	n	n	n
O=C(Cc1ccc(Br)cc1)N1CCOCC1	n	n	n	n	0.9	n
Cc1cccc(NC(=O)c2cccnc2)c1	n	n	7.8	n	n	n
Cc1nnc2n(c1=O)N=C(c1ccc(Cl)cc1)CS2	n	6.0	n	n	n	n

Bioassay records deposited in PubChem BioAssay by The Scripps Research Institute Molecular Screening Center.
